Data published in PubChem BioAssay (NCATS).
A number with no mark means an inactive call. Inconclusive results are not listed. Activity calls are given as the source filed them. Calls come from the whole dose curve; as a rule, active = well fitted curve in the direction sought with a large enough effect; inconclusive = small, poorly fitted or top-dose-only effect, or another doubt; inactive = no such curve, though single readings can be large; an effect the other way counts as inactive or inconclusive.

Target: Alpha-galactosidase (Coffea arabica) (UniProt Q42656)
Sequence (Q42656 whole entry, looked up): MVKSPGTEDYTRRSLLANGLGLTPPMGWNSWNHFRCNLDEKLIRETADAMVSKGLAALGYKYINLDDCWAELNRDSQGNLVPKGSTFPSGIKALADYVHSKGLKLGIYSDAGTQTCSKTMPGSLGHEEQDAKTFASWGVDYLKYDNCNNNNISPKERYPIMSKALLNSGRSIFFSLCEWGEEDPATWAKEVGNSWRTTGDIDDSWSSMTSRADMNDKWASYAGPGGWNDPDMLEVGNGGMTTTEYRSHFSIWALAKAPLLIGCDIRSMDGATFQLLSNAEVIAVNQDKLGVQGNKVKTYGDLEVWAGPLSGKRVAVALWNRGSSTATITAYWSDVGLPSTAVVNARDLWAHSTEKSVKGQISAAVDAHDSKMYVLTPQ
Assay: Counterscreen for Glucocerebrosidase Inhibitors: qHTS Assay for Coffee Bean alpha-Galactosidase at pH 4.5 (AID 957);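 note: plate controls were enzyme alone for no effect and no enzyme for full effect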
Conditions: purified coffee bean alpha-galactosidase, fluorogenic substrate; series mostly up to 76.9 µM; activity change, negative = inhibition: at the top concentration
How it was run: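 AC50 values derive from Hill-equation modeling of concentration-response data, normalized to no-enzyme and full-activity controls. The pH 4.5 citrate assay used 2 nM coffee bean enzyme and 80 uM fluorogenic substrate for 20 min.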

SMILES	activity change, negative = inhibition	outcome
CCCCc1oc2ccccc2c1C(=O)c1cc(I)c(OCCN(CC)CC)c(I)c1	-7.33%	
CC(=O)Nc1nnc(S(N)(=O)=O)s1	2.16%	
CC(=O)N[C@@H](CS)C(=O)O	-0.64%	
O=c1n(CCCN2CCN(c3cccc(Cl)c3)CC2)nc2ccccn12	4.05%	
CN1CCN(C2=Nc3cc(Cl)ccc3Nc3ccccc32)CC1	-1.37%	
CC(=O)CCCCn1c(=O)c2c(ncn2C)n(C)c1=O	2.02%	
CCN(CC)CCOC(=O)C1(C2CCCCC2)CCCCC1	-7.38%	
NS(=O)(=O)Cc1noc2ccccc12	2.5%	
CCCC(CCC)C(=O)O	-2.63%	
O=C1NC(=O)C(c2ccccc2)(c2ccccc2)N1	2.71%	
NC[C@H](O)c1ccc(O)c(O)c1		inactive
CC/C(=C(\c1ccccc1)c1ccc(OCCN(C)C)cc1)c1ccccc1	-6.22%	
NC(=O)OCC(COC(N)=O)c1ccccc1	-1.43%	
COc1cc2c(c(OC)c1OC)-c1ccc(OC)c(=O)cc1[C@@H](NC(C)=O)CC2	-3.14%	
O=C1c2c(O)ccc(O)c2C(=O)c2c(NCCNCCO)ccc(NCCNCCO)c21	0.232%	
CN1CCN(CCCN2c3ccccc3Sc3ccc(C(F)(F)F)cc32)CC1	-2.19%	
N[C@@H]1CONC1=O		inactive
NC12CC3CC(CC(C3)C1)C2	2.81%	
CN(C)CCCN1c2ccccc2CCc2ccc(Cl)cc21	-5.04%	
CC[N+](CC)(CC)CC	-1.09%	
CN1CCC(=C2c3ccccc3C=Cc3ccccc32)CC1	-5.63%	
NNc1nncc2ccccc12	0.127%	
Cc1[nH]c(=O)c(C#N)cc1-c1ccncc1	2.19%	
COc1cc(Cc2cnc(N)nc2N)cc(OC)c1OC	-1.43%	
CC(C)C(=O)Nc1ccc([N+](=O)[O-])c(C(F)(F)F)c1	-2%	

Test system: not listed separately
Assay: MultiTox-Fluor Cytotoxicity Assay - LYMP1-002 - Dead Cells (AID 960); note: potency is the fitted concentration of half-maximal effect; nearly all actives have a fitted effect of over 60% in size
Conditions: LYMP1-002 lymphoblastoid cells, dead-cell protease fluorescence; series mostly up to 46.1 µM; cytotoxicity (dead cells): at the top concentration
How it was run: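 Acute cytotoxicity in a human lymphoblastoid line is scored as rising dead-cell protease signal after 16 hr exposure at 37 C, measured fluorometrically (485/520).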

SMILES	Potency
CN(C)CCC=C1c2ccccc2CCc2ccccc21	25.1 µM (active)
Cc1c(O)cccc1C(=O)N[C@@H](CSc1ccccc1)[C@H](O)CN1C[C@H]2CCCC[C@H]2C[C@H]1C(=O)NC(C)(C)C	31.6 µM (active)
Oc1cccc2cccnc12	15.8 µM (active)
CC(=O)Oc1ccccc1C(=O)Nc1ncc([N+](=O)[O-])s1	25.1 µM (active)
CC(C)C(=O)Nc1ccc([N+](=O)[O-])c(C(F)(F)F)c1	15.8 µM (active)

Test system: not listed separately
Assay: MultiTox-Fluor Cytotoxicity Assay - LYMP1-003 - Dead Cells (AID 961);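 note: potency is the fitted concentration of half-maximal effect; cells exposed to compound for 16 h at 37 °C; nearly all actives have a fitted effect of over 70% in size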
Conditions: LYMP1-003 lymphoblastoid cells, dead-cell protease fluorescence; series mostly up to 92.2 µM; cytotoxicity (dead cells): at the top concentration
How it was run: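 Human lymphoblastoid LYMP1-003 cells (2500/well) were treated with compounds for 16 hr at 37 C in complete medium. Dead-cell protease release was read by bis-AAF-R110 fluorescence (Ex/Em 485/520). AC50 came from Hill fits, normalized to DMSO and 15 uM tetraoctylammonium bromide.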

SMILES	Potency
CC/C(=C(\c1ccccc1)c1ccc(OCCN(C)C)cc1)c1ccccc1	39.8 µM (active)
COc1cc2c(c(OC)c1OC)-c1ccc(OC)c(=O)cc1[C@@H](NC(C)=O)CC2	0.631 µM (active)
CC1=C(/C=C/C(C)=C/C=C/C(C)=C/C(=O)Nc2ccc(O)cc2)C(C)(C)CCC1	39.8 µM (active)
CC(=O)Oc1ccccc1C(=O)Nc1ncc([N+](=O)[O-])s1	39.8 µM (active)

Test system: not listed separately
Assay: Cell Viability - LYMP2-013 (AID 970);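 note: potency is the fitted concentration of half-maximal effect; cells exposed to compound for 24 h at 37 °C; nearly all actives have a fitted effect of over 55% in size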
Conditions: LYMP2-013 lymphoblastoid cells viability; series mostly up to 92.2 µM; activity change, negative = cytotoxic: at the top concentration
How it was run: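 Acute toxicity was measured in human lymphoblastoid cells (2500/well) exposed to compound titrations for 24 hr, with ATP luminescence (CellTiter-Glo) as read-out and AC50 fitted by Hill equation.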

SMILES	Potency
CC(COc1ccccc1)N(CCCl)Cc1ccccc1 (stereo not given)	39.8 µM (active)
Oc1cccc2cccnc12	15.8 µM (active)
CC(=O)Oc1ccccc1C(=O)Nc1ncc([N+](=O)[O-])s1	39.8 µM (active)

Test system: not listed separately
Assay: Cell Viability - LYMP2-015 (AID 971); note: potency is the fitted concentration of half-maximal effect; nearly all actives have a fitted effect of over 55% in size
Conditions: LYMP2-015 lymphoblastoid cell viability; series mostly up to 92.2 µM; activity change, negative = lower viability: at the top concentration
How it was run: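 Acute toxicity was scored as a concentration-dependent drop in intracellular ATP in lymphoblastoid cells after 24 hr compound exposure in complete medium. Detection used CellTiter-Glo luciferase luminescence.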

SMILES	Potency
CN(C)CCC=C1c2ccccc2CCc2ccccc21	31.6 µM (active)
CC(COc1ccccc1)N(CCCl)Cc1ccccc1 (stereo not given)	39.8 µM (active)
Oc1cccc2cccnc12	12.6 µM (active)
